Measured values published in PubChem BioAssay AID463173 (ICCB-Longwood Screening Facility, Harvard Medical School, 2010).
In all, about 52,000 compounds went through this assay and about 4,300 (8.3%) were called active. For the sample, actives were picked, then their nearest neighbours and some compounds at random. A number with no mark means an inactive call. Rule as the data show it: active = survival mostly below about 52% (no sharp cut-off); inactive = mostly above about 56%.

What follows are compounds tested on DeltatarO mutant (assay: growth inhibition of S. aureus wild type versus tarO mutant, primary screen, teichoic acid synthesis inhibitors, RN4220, OD600 (AID 463173)). Conditions: OD600, 18 h, active compounds read low, screened at 18.75 µg/mL (by protocol).

SMILES	survival
COc1cc(/C=C/c2nc(C#N)c(NC(C)c3ccccc3)o2)cc(OC)c1OC (stereo not drawn)	40% (active)
COc1ccc(NC(=O)Cc2csc(C)n2)cc1	47%
CN(C(=O)CSc1nc2ccc(NC(=O)c3ccccc3F)cc2s1)c1ccccc1	103%
CCOc1ccccc1NC(=O)c1c(NC(=O)C(C)Oc2ccc(Cl)cc2)sc2c1CCCCC2 (stereo not drawn)	83%
Cc1ccc(C)c(C(=O)N2CCC(c3nc4c(nnn4Cc4ccccc4)c(=O)[nH]3)CC2)c1	39% (active)
COc1ccc(OC)c(NC(=O)c2ccccc2)c1	105%
CCc1ccc(-c2cn3c(n2)sc2cc(C(=O)NCCc4ccc(OC)cc4OC)ccc23)cc1	59%
Cc1ccc(C(c2cccc(Br)c2)c2c(C)[nH]c3ccccc23)s1 (stereo not drawn)	65%
Cc1ccc(CS(=O)(=O)c2ncc(Cl)c(C(=O)Nc3nc4ccc(F)cc4s3)n2)cc1	9% (active)
Cc1ccc(S(=O)(=O)CC(=O)Nc2nc3c(C)cc(C)cc3s2)cc1	96%
Cc1ccc(-c2cc(C(=O)Oc3ccccc3)c3cc(C)ccc3n2)cc1	76%
Cc1ccc2c(CC(=O)Nc3ccc(S(=O)(=O)N4CCCCC4C)cc3)coc2c1C (stereo not drawn)	53%
CC(=O)c1ccc(NC(=O)/C=C/c2ccc(C)o2)cc1	48%
CCOCCCNC(=O)CCC(=O)NNc1nc2ccccc2c2nc(-c3ccccc3)nn12	83%
O=C(NCCCN1CCN(c2ccccc2F)CC1)c1ccc2nc(Cc3ccccc3)oc2c1	46% (active)
Cc1ccc(OCC(=O)Nc2ccc(C(=O)OCc3cc(=O)n4nc(C5CC5)sc4n3)cc2)cc1	72%
Cc1nn2c(=O)cc(COC(=O)c3ccccc3NC(=O)c3ccccc3C)nc2s1	104%
Cc1ccc(Cl)cc1N1CCN(CCNC(=O)Nc2ccccc2Cl)CC1	77%
Cc1cc(C)c2c(=O)cc(C(=O)NCCc3ccc(S(N)(=O)=O)cc3)oc2c1	61%
CCc1nnc(SCc2c(F)cccc2Cl)c2cc3sccc3n12	94%
Cc1ccccc1NC(=O)c1c(C)oc2ccc(O)c(CN3CCCC3)c12	80%
O=c1c2ccccc2nc(-c2ccc(Cl)cc2)n1CCCOc1ccccc1F	57%

SMILES	survival
COc1ccc(C(=O)N2CCC(c3nc4ccccc4s3)CC2)cc1Cl	62%
Cc1ccc(Cn2cccc2C2=NC(C)(C)CO2)cc1	45% (active)
O=c1c2oc3ccccc3c2n(Cc2ccccc2F)c(=O)n1Cc1ccco1	77%
CCc1c(C)sc2c1CCN(C(=O)Nc1cc(Cl)c(OC)cc1OC)C2c1ccccc1 (stereo not drawn)	63%
COC(=O)CN(C#N)c1nc(SC)nc(N(C)C)n1	52% (active)
Cc1ccsc1CN(C(=O)COc1ccccc1Cl)C1CCS(=O)(=O)C1 (stereo not drawn)	86%
CCOC(=O)c1cc(C)n(CC2CCC(C(=O)Nc3ccccc3OC)CC2)c1C (stereo not drawn)	107%
Cc1cc(C)cc(NS(=O)(=O)c2ccc(-n3cccn3)cc2)c1	75%
CC(C)c1noc(-c2ccccc2OCC(=O)Nc2ccccc2[N+](=O)[O-])n1	44% (active)
CCc1ccc(-c2nc(SCC(=O)NCC3CCCO3)c(-c3ccc(C)cc3)[nH]2)cc1 (stereo not drawn)	103%
Clc1ccc(OCc2nc(-c3ccc(-n4cccc4)cc3)no2)cc1	163%
Cc1ccc(OCCn2cc(C(=O)C3CCCCC3)c3ccccc32)cc1	3% (active)
O=C(Cn1c(-c2cccs2)cc2ccccc21)NCCCN1CCN(c2ccccc2F)CC1	69%
CC(=O)c1ccc(N2CCN(c3ncnc4onc(C)c34)CC2)cc1	55%
COCCCNC(=O)CCCN1C(=O)CCn2nc(-c3cccn3C)cc21	97%
CCC(=O)Oc1ccc(/C=C(\C#N)c2nc3ccccc3[nH]2)cc1OC	47%
CN(C)c1ccc(C(=O)Nc2cccc(-c3nc4cccnc4s3)c2)cc1	49%
Cc1ccc2c(c1)sc1nc(=O)n(-c3cccc(Cl)c3)c(=O)n12	85%
CCc1ccccc1NC(=O)C1CCN(c2nn3c(=O)cc(C)nc3s2)CC1	81%
CCCCNC(=O)CSc1nc2nc(C)c(Cc3c(F)cccc3Cl)c(C)n2n1	31% (active)
COc1ccc(C(=O)c2cn(Cc3ccc(F)cc3)c3c(F)cc(F)cc3c2=O)cc1	103%
CCc1nn(CC(=O)NCc2ccccc2)c(=O)c2cccn12	69%

SMILES	survival
Cc1ccc(-n2c(=O)[nH]c3cc(C(=O)NCc4ccccc4)ccc3c2=O)cc1	102%
Cc1ccc2c(c1)N(CC(=O)Nc1ccccc1C(F)(F)F)C(=O)c1cccnc1O2	100%
CCOc1ccc(-n2c(SCC(=O)Nc3cc(C)ccc3C)nc3c([nH]c4ccccc43)c2=O)cc1	75%
CC(C)c1ccc(Nc2ncnc3onc(-c4ccc(F)cc4)c23)cc1	80%
Cc1ccc(-c2noc(-c3ccc(NCc4ccco4)c([N+](=O)[O-])c3)n2)cc1	98%
O=C(CSc1ncn[nH]1)N1CCOCC1	73%
COc1ccc(CCNC(=O)c2cc(=O)c3c(C)cc(C)cc3o2)cc1OC	57%
COc1ccc(NC(=O)c2oc3ccccc3c2NC(=O)c2cc3ccccc3o2)c(OC)c1	72%
O=S(=O)(Nc1cccc(-c2ccc(N3CCCCCC3)nn2)c1)c1ccc(F)cc1	79%
Cc1ccc(CSc2ncc(Cl)c(C(=O)Oc3ccc(F)cc3)n2)cc1	77%
O=C(NCc1ccccc1)C(=O)NCC(c1cccs1)S(=O)(=O)c1ccccc1 (stereo not drawn)	52% (active)
COc1ccc(-c2nc(CSCC(=O)N3CCN(c4ccc(F)cc4)CC3)c(C)o2)cc1	57%
CCOC(=O)c1c(-c2ccccc2)csc1NC(=O)c1cc(-c2cccc(OC)c2)on1	43% (active)
Cc1cc(NS(=O)(=O)c2ccc(NC(=O)COc3ccc(Br)cc3C)cc2)no1	32% (active)
O=C(NC1CCCC1)c1ccc2c(c1)OCO2	69%
COC(=O)C(C#N)C(c1cccnc1)c1c(C)[nH][nH]c1=O (stereo not drawn)	90%
CCS(=O)(=O)Nc1ccc(-c2cn3ccsc3n2)cc1	17% (active)
O=C(C1CCN(c2ncnc3c2nc2n3CCCCC2)CC1)N1CCN(c2ccc(Cl)cc2)CC1	81%
CN1C(C(=O)Nc2ccc(F)cc2F)=CC(c2ccc3c(c2)OCO3)=NS1(=O)=O	68%
CCC(Cn1nnc2ccccc2c1=O)NC(=O)Nc1cccc(C)c1C (stereo not drawn)	55%
COc1ccc(-n2c(SCc3nc(-c4ccc(C)cc4)no3)nnc2-c2ccccc2)cc1	60%
COc1ccc(-n2c(-c3ccc(Cl)cc3)cc3c2CC(C)(C)CC3=O)c(OC)c1	4% (active)

SMILES	survival
COc1ccc(-c2cc(C(F)(F)F)nc(SCCC(=O)N3CCN(C)CC3)n2)cc1	114%
O=c1[nH]c(SCc2ccccc2)nc2c1CCCC2	57%
COc1cccc(N2CCN(C(=O)C3CCC(CNS(=O)(=O)c4ccc(Br)s4)CC3)CC2)c1 (stereo not drawn)	78%
COc1ccc(Cn2c(=O)sc3ccccc32)cc1	74%
O=C(c1ccccc1/S(=N/S(=O)(=O)c1ccccc1)N1CCOCC1)N1CCOCC1 (stereo not drawn)	75%
Cc1ccc(NC(=O)c2cc(-c3ccc4c(c3)OCO4)on2)cc1	75%
CCN(CC)C(=O)C1=CC(c2ccc3c(c2)OCO3)=NS(=O)(=O)N1C	86%
Nc1ncc(Cc2ccccc2)s1	75%
CCOc1ccc(CNCCSc2nnnn2C)cc1OC	65%
CCCCC(CC)C(=O)Nc1nnc(C(C)C)s1 (stereo not drawn)	91%
CSc1ccc(CCNC(=O)c2ccc(-c3nc(COc4ccccc4)c(C)o3)cc2)cc1	91%
COc1ccc(NC(=O)c2ccco2)cc1NC(=O)c1cccc(F)c1	89%
Cc1oc(-c2ccc(Cl)cc2)nc1CN1CCC(C(=O)NCCCN2CCN(c3cccc(Cl)c3)CC2)CC1	42% (active)
CCCCOC(=O)c1ccc(NC(=O)c2cc3c(=O)n4cccc(C)c4nc3s2)cc1	66%
CC1CCN(S(=O)(=O)c2cn(CC(=O)Nc3ccc(F)c(Cl)c3)c(=O)c3ccccc23)CC1	73%
CC(=O)c1ccc(NC(=O)CSc2ccc(-c3cccs3)nn2)cc1	126%
Cc1c(CNC2CCCCCC2)c(C(=O)O)c(C)n1Cc1ccc(F)cc1Cl	80%
CCc1cccc(CC)c1NC(=O)Cc1csc(C)n1	42% (active)
CC(=O)c1ccc(NC(=O)Cn2cc(S(=O)(=O)Cc3ccccc3Cl)c3ccccc32)cc1	74%
CCOC(=O)c1sc2ccccc2c1S(=O)(=O)NCc1ccc(F)cc1	94%
Cc1ccc(C(=O)c2cn(Cc3ccccc3)c3nc(C)ccc3c2=O)cc1	76%
COc1ccc(CNC(=O)c2oc3c(c2C)-c2nn(Cc4ccccc4Cl)cc2CC3)cc1	89%
